Source: PubChem (National Center for Advancing Translational Sciences (NCATS))
A selection: hits, their analogues and other compounds. The true share with any hit is near 17%.
ATXN2 expr inh: ATXN2 expression inhibition. HEK-293 ATXN2-luciferase reporter, luminescence, 24 h. Potency, µM (top dose mostly 57 µM), actives largely listed as inhibitors. 0.72% of 360,000 active; further: nearly all actives have a fitted effect of over 55% in size
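qHTS (up to 57 uM final) was run with 24 h compound exposure of reporter cells at 37 °C. Each well was multiplexed: SteadyGlo luminescence measured ATXN2-luciferase expression after a fluorogenic Gly-Phe-AFC viability readout (25 uM final).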
HepG2 viability: HepG2 cytotoxicity, counter-screen for TGF-b inhibitors; HepG2 CAGA-GFP viability, ATP luminescence, 18 h; AID 588856; 0.76% of 410,000 active; Potency, µM (top dose mostly 46.1 µM), most hits filed as cytotoxic
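HepG2 CAGA-GFP cells (1000/well, DMEM with 1% FBS) received compound, then TGF-beta at 500 pg/mL final, and were incubated 18 hours at 37 degrees C. Viability was read by CellTiter-Glo luminescence. Media-only wells were set as complete cell-killing and DMSO as no toxicity.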
DT40 TDP1 CPT: DT40-hTDP1 cell growth loss with CPT; Potency, µM (series often up to 46.2 µM), actives largely listed as inhibitors; 12% of 420,000 active; chicken DT40 Tdp1-/-;hTDP1 cells + 20 nM CPT, ATP luminescence, 48 h; AID 686979; further: nearly all actives have a fitted effect of over 55% in size
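Cell growth measured by CellTiter-Glo luminescence after a minimum 48 h, 37 C compound exposure with 20 nM CPT in Tdp1-knockout DT40 cells stably expressing hTDP1, seeded 400/well; qHTS titration format.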
ATXN viability: viability counter-screen for ATXN expression inhibitors | S2 cells (HEK-293 line with an ATXN2-luciferase reporter) viability, CellTiter-Fluor protease fluorescence, 24 h | Potency, µM (doses to about 56.7 µM), hits mostly cytotoxic | 0.49% of 400,000 active; further: nearly all actives have a fitted effect of over 40% in size
TGFb inhibitor: blocks TGF-b signaling; HepG2 CAGA-GFP TGF-b/SMAD3 reporter, GFP fluorescence, 18 h; TGF-beta stimulated, 500 pg/mL final; Potency, µM (doses to about 46.1 µM), usual class: inhibitors; 1.2% of 410,000 active; AID 588855; further: nearly all actives have a fitted effect of over 65% in size
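First, reporter cells (HEPG2 CAGA-GFP) rested 2 h at 37 degrees C. Next, compounds were pinned in and TGF-beta added to 500 pg/mL final. After 18 h, GFP was imaged per cell and summed per well.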
DT40 TDP1 no CPT: qHTS for Inhibitors of human tyrosyl-DNA phosphodiesterase 1 (TDP1): qHTS in cells in absence of CPT; DT40 Tdp1-/- hTDP1 cells, no CPT, ATP luminescence, 48 h; Potency, µM (top dose mostly 46.2 µM), most hits filed as inhibitors; 15% of 420,000 active; further: nearly all actives have a fitted effect of over 55% in size
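Readout: luminescence from CellTiter-Glo after 30 min in the dark at RT. Cells: DT40 Tdp1-/- with stable hTDP1, 400/well. Exposure: compounds alone, ≥48 hr, 37 °C.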
Numbers stand for hits; – = inactive; ? = inconclusive; · = no result shown; ! = repeats disagree; [ ] = dose if it differs, or a comment. The call rests on the fitted dose curve; in most records, active means well fitted curve in the direction sought with a large enough effect; inconclusive means small, poorly fitted or top-dose-only effect, or another doubt; inactive means no such curve, though single readings can be large; an effect the other way counts as inactive or inconclusive.

SMILES	ATXN2 expr inh	HepG2 viability	DT40 TDP1 CPT	ATXN viability	TGFb inhibitor	DT40 TDP1 no CPT
O=c1c2ccccc2nc(Cc2ccccc2)n1-c1ccc(O)cc1	–	–	?	–	–	?
CCN1C(=O)/C(=C/c2ccc3c(c2)CCN3CCCCl)C(=O)NC1=S	–	–	?	?	–	23µM
Cc1nc2ccccc2c(=O)n1-c1cccc(C(F)(F)F)c1	–	–	–	–	–	–
COc1cc2c(cc1OC)-c1c(OC)c(OC)c(CO)c3c1C(C2)N(C)CC3 (configuration not stated)	·	·	–	·	·	–
CCOP(=O)(OCC)C1(O)C(=O)Nc2ccc(Br)cc21 (configuration not stated)	–	–	?	–	–	16µM
O=C1NC(=O)C2C1C1(Cl)C(Cl)=C(Cl)C2(Cl)C1(Cl)Cl (configuration not stated)	–	–	–	–	–	–
CC(C)(C)C(=O)N1Cc2cc(-c3ccccc3)ccc2-n2nncc2C1	–	–	16µM	–	–	?
O=c1[nH]c2ccccc2n1C1CCN(C(CCc2ccccc2)c2nnnn2C2CCCCC2)CC1 (configuration not stated)	14µM	–	21µM	·	?	13µM
C[N+]1([O-])[C@@H]2CC[C@H]1CC(OC(=O)C(CO)c1ccccc1)C2 (some centres not stated)	·	·	–	–	·	–
O=C(Nc1ccccc1)c1cc(C2CCCN(C(=O)C3CC3)C2)on1 (configuration not stated)	10µM	8.9µM	?	–	–	?
CC(=O)c1c(O)c(C)c(O)c2c1OC1=Cc3c(c(C)nn3-c3ccccc3)C(=O)C12C (configuration not stated)	·	–	23µM	–	–	16µM
c1cc2c(cc1C1OC[C@@H]3C(c4ccc5c(c4)OCO5)OCC13)OCO2 (some centres not stated)	·	·	–	·	·	?
O=[N+]([O-])c1ccc(S(=O)(=O)NCC(c2ccco2)N2CCc3ccccc3C2)cc1 (configuration not stated)	–	–	–	–	?	?
CCOP(=O)(OCC)c1nc(-c2cccc3ccccc23)oc1N1CCOCC1	–	–	?	·	–	10µM
COc1ccc(N2C(=O)NC(=O)C(CCc3ccncc3)(CCc3ccncc3)C2=O)cc1	–	–	–	–	–	–
CC(C)(OOC1(c2ccccc2)NC(=O)c2ccccc21)c1ccccc1 (configuration not stated)	–	·	?	–	·	18µM
CC1CCC(C(C)C)C(OC(=O)Cn2c(COc3ccccc3)[n+](C)c3ccccc32)C1 (configuration not stated)	?	20µM	0.58µM	25µM	13µM	1µM
CC(=O)O[C@H]1[C@H]2O[C@]23[C@@H]2CC[C@]4(O)C[C@@H](O)CC[C@]4(C)C2CC[C@]3(C)[C@H]1c1ccc(=O)oc1 (some centres not stated)	0.32µM	–	6.5µM	?	3.5µM	3.7µM
Cc1cccc(-n2c(CC3C(=O)Nc4ccc(C)cc43)nc3ccccc3c2=O)c1 (configuration not stated)	–	–	?	?	–	21µM
CC1CCC2C(C)C(=O)OC3OC4(C)CCC1C32OO4 (configuration not stated)	–	–	?	–	–	0.84µM!
COC(=O)C1=C(c2ccc(C(C)=O)cc2)C[C@@H]2CC[C@H]1N2C(=O)NC1CCCCC1	–	–	?	–	–	?
Cc1ccc(-c2nc3ccc(Cl)cn3c2Nc2ccccc2C)s1	–	–	21µM	–	–	16µM
CC(C)[N+](C)(C)CC(O)CN(c1ccccc1)c1ccccc1 (configuration not stated)	–	–	?	–	–	–
CCOP(=O)(OCC)c1nc(-c2ccc(Br)cc2)oc1N1CCCCC1	·	–	10µM	–	?	8.2µM
CCOP(=O)(/C=C(\Cl)c1ccccc1)C(O)c1ccc(F)cc1 (configuration not stated)	·	–	?	–	–	16µM
SMILES	ATXN2 expr inh	HepG2 viability	DT40 TDP1 CPT	ATXN viability	TGFb inhibitor	DT40 TDP1 no CPT
CCOc1cc(/C=N/NC(=O)c2cccs2)ccc1OC(=O)N1CCOCC1	–[11.3 µM]	–	?	–	–	16µM
O=c1[nH]c(=O)n(Cc2ccccc2)c(O)c1C=NCCN1CCOCC1	–	–	–	–	–	–
O[C@@H]1CCCN2CCc3c([nH]c4ccccc34)[C@H]12	–	–	15µM	–	–	?
CSCCC(c1nnnn1C1CCCCC1)N1CCC2(CC1)C(=O)NCN2c1ccccc1 (configuration not stated)	–	–	?	·	?	?
C[C@]12CC[C@H](O)C[C@@H]1CC[C@@H]1[C@@H]2CC[C@]2(C)C(=O)CC[C@@H]12	–	–	?	–	–	?
COc1ccccc1CCNC1CCC(C(C)(C)C)CC1 (configuration not stated)	?	–	?	?	–	21µM
COC(=O)C1=C(c2ccccc2)C[C@@H]2CC[C@H]1N2C(=O)N1CCC(C)CC1	–	–	?	?	–	15µM
Cc1cc(C)c(-n2c(O)c(/C=N/N3CCCCC3c3cccnc3)c(=O)[nH]c2=O)c(C)c1 (configuration not stated)	–	–	–	–	–	–
CN(C)c1c([N+](=O)[O-])cc(N2C(=O)C=CC2=O)cc1[N+](=O)[O-]	35µM	–	1.3µM	·	–	1.3µM
CCOP(=O)(OCC)c1nc(-c2cccc3ccccc23)oc1NCCc1ccc(OC)cc1	–	–	?	–	–	?
[2H]C([2H])([2H])[C@H](N)Cc1ccccc1	·	·	–	·	·	–
O=c1c2ccccc2nc(-c2ccc([N+](=O)[O-])cc2)n1-c1ccccc1	–	–	–	–	–	–
Cc1ccc(Cl)cc1N1CCN(c2ncnc3c2nc2n3CCCC2)CC1	·	–	?	·	–	18µM
Cc1nc2ncnn2c(C)c1CCC(=O)N1CCC2(CC1)OCCO2	–	–	–	–	–	–
CC(C)NC(=O)N1CCC2(CC1)CCN(C(=O)Oc1ccccc1)CC2	·	·	–	·	·	?
NC1C[C@H]1c1ccccc1 (some centres not stated)	·	·	–	·	·	–
O=c1c2ccccc2nc(-c2ccccc2F)n1-c1ccccc1	–	–	?	–	–	7.3µM
O=C1NC(=O)C(CCc2ccncc2)(CCc2ccncc2)C(=O)N1Cc1ccc(F)cc1	–	–	15µM	–	–	?
CC(C)(C)n1nnnc1C(C1CC1)N1CCC(n2c(=O)[nH]c3ccccc32)CC1 (configuration not stated)	–	–	?	–	–	?
